The text below walks through data of PubChem BioAssay (Tox21).

Records with an inconclusive call do not appear. Values without a mark were called inactive. Activity calls are given as the source filed them. Calls come from the whole dose curve; as a rule, active = well fitted cell-killing curve with a large enough effect in the repeat runs; inconclusive = weak or mixed curves; inactive = flat fitted curve, though single readings scatter.
% is set by controls: 0 for no effect and ±100 for the full control effect; potency is the fitted concentration of half-maximal effect.

The nature of this assay: qHTS assay to identify small molecule antagonists of the TGF-beta/Smad signaling pathway - cell viability counter screen (AID 1346824). Note: nearly all actives have a fitted effect of over 50% in size. Conditions: SBE-bla HEK293T viability, CellTiter-Glo luminescence; series mostly up to 76.8 µM; viability change, negative = cytotoxic: at the top concentration. From the text:
U.S. Tox21 Program National Center for Advancing Translational Sciences [NCATS] NIH Chemical Genomics Center [NCGC] U.S. Environmental Protection Agency [EPA] National Institutes of Environmental Health Sciences [NIEHS] National Toxicology Program [NTP] U.S. Food and Drug Administration [FDA] Tox21 Assay Overview: Transforming growth factor beta (TGF-beta) superfamily consists of a large number of structurally related dimeric proteins that act as hormones or local mediators in regulating a wide range of biological functions. This superfamily includes TGF-betas themselves, the bone morphogenetic proteins (BMPs) and the activins. These ligands induce oligomerization of serine/threonine receptor kinases and phosphorylate the cytoplasmic signaling molecules of Smad protein family. CellSensor SBE-bla HEK 293T cell line (Life Technologies, Carlsbad, CA), responsive to TGF-beta was used to screen Tox21 10K compound library for identification of agonists/antagonists of the Smad signaling pathway. This cell line contains a beta-lactamase reporter gene under control of the Smad binding element (SBE) stably integrated into HEK 293T cells. Also cytotoxicity of the compounds was tested in parallel by measuring the cell viability using CellTiter-Glo assay system in the same wells.
Tox21 Assay Protocol Summary: SBE-bla HEK 293T cells were dispensed at 4,000/well in 5 uL of assay medium into black wall/clear-bottom 1536-well plates using a Multidrop Combi (ThermoFisher Scientific, Waltham, MA) dispenser. After the assay plates were incubated at 37 C and 5% CO2 for an overnight, 23 nL of compounds dissolved in DMSO, positive controls or DMSO only was transferred to the assay plate by a Pintool station (Kalypsys, San Diego, CA). Compound transfer was followed by the addition of 1 uL of 0.25 ng/mL TGF-beta1 or assay buffer using two separate tips of Flying Reagent Dispenser (FRD, Aurora Discovery, San Diego, CA). The assay plates were incubated at 37 C and 5% CO2 for 5 hr. One uL of LiveBLAzer B/G FRET substrate (Life Technologies) was added using a Flying Reagent Dispenser (FRD, Aurora Discovery, San Diego, CA) and the plates were incubated at room temperature for 2 hr. Fluorescence intensity (405 nm excitation, 460 nm and 530 nm emissions) was measured using an Envision plate reader (PerkinElmer, Shelton, CT). For cytotoxicity read, 4 uL of CellTiter-Glo reagent (Promega Corporation, Madison, WI) was added to each well of the assay plates using FRD. After 30 min incubation at room temperature, the luminescence intensity was measured using ViewLux plate reader (PerkinElmer).
With `CC(C)c1c(CN(C)C(C)Cc2ccccc2)n(C)n(-c2ccccc2)c1=O` (stereo not given), the “viability change, negative = cytotoxic” value is -7.27% [at 35.3 µM].
Still for that read-out and setting: in the case of `CSSC` it was -3.35%.
Still for that read-out and setting: then `Cc1c([N+](=O)[O-])c(C)c([N+](=O)[O-])c(C(C)(C)C)c1[N+](=O)[O-]`, with -8%.
The same measure, in the same setting: in the case of `COC(=O)C(C)N(C(=O)c1ccco1)c1c(C)cccc1C` (stereo not given) it was -8.21%; in that of `COP(=S)(OC)Oc1nc(Cl)c(Cl)cc1Cl`, 1.43%; in that of `CNC(=O)O/N=C(\C)C(C)S(C)(=O)=O` (stereo not given), 2.43% [at 725 µM].
Consider `Nc1ccc(N=Nc2ccccc2)cc1`, for which the “viability change, negative = cytotoxic” value is -4.22%.
The same measure, in the same setting: in the case of `COc1ccc(Cc2nccc3cc(OC)c(OC)cc23)cc1OC` it was -11.9% [at 35.3 µM].
On the same count and under the same terms, then `CC(C)(C)c1ccc(OP(=O)(Oc2ccccc2)Oc2ccccc2)cc1`, with -5.15%; and `[C-]1=CC=CC1.[Cl][Zr+2][Cl].c1cc[cH-]c1`, with 2.17%.
Still for that read-out and setting: then `CCCCC(CC)COC(=O)OOC(C)(C)C` (stereo not given), with -10.1%.
As to `ClC1=C(Cl)[C@]2(Cl)[C@H]3[C@H]([C@@H]4C=C[C@H]3C4)[C@@]1(Cl)C2(Cl)Cl`, the Potency result was “inactive”.
On to `O.O.O.O.O.O.O.O=S(=O)([O-])[O-].[Co+2]`, for which the “viability change, negative = cytotoxic” value was 0.442%.
Same read-out and setting: then `Oc1ccc(Cl)c(Cl)c1`, with -13.1%; and `O=[N+]([O-])c1ccc(Cl)c(Cl)c1Cl`, with -11.7%.
Same read-out and setting: then `CC(=O)[O-].CC(=O)[O-].O.O.O.[Pb+2]`, with -8.42%; and `CCOP(=S)(OCC)SC(CCl)N1C(=O)c2ccccc2C1=O` (stereo not given), with -6.61%; and `C[C@]12CC[C@H]3[C@@H](CCC4=CC(=O)CC[C@@H]43)[C@@H]1CC[C@@H]2OC(=O)CCc1ccco1`, with -5.86% [at 35.3 µM].
For `CCCN`, the “viability change, negative = cytotoxic” value is 8.42%.
On the same count and under the same terms, then `CCn1cc[n+](C)c1` (tested in a mixture with another compound), with -12.7%; and `CCOC(=O)CCN(SN(C)C(=O)Oc1cccc2c1OC(C)(C)C2)C(C)C`, with -25.4%.
On the same count and under the same terms, in the case of `CN=C=O` it was 19.3%.
Same read-out and setting: in the case of `CCCCON=O` it was 15.1%; in that of `c1cc[n+]2c(c1)-c1cccc[n+]1CC2`, 0.469% [at 35.3 µM]; in that of `Clc1ccc(C2(Cn3cncn3)OCCO2)c(Cl)c1`, 2.1%.
On to `Oc1cc(Cl)cc(Cl)c1`, for which the “viability change, negative = cytotoxic” value was -28.7%.
As for `[Cl][Hg][c]1ccccc1`, the Potency is 19500 nM (active).
As for `[F][Sn]([c]1ccccc1)([c]1ccccc1)[c]1ccccc1`, the Potency was 1380 nM (active).
`S=C=Nc1ccccc1`: the “viability change, negative = cytotoxic” value was 8.14%.
Same read-out and setting: then `BrCCCBr`, with -1.31%; and `CC(C)C(Br)C(=O)NC(N)=O` (stereo not given), with -10.9% [at 35.3 µM]; and `CCCCC/C=C\C/C=C\C/C=C\C/C=C\CCCC(=O)NCC(=O)O`, with -2.47% [at 35.3 µM].
In the case of `COc1c2c(cc3c1OCO3)CCN(C)C2`, the “viability change, negative = cytotoxic” value was 4.36% [at 35.3 µM].
Same read-out and setting: in the case of `CCC1(CC)C(=O)N=C(O)NC1=O` it was 2.01%.
For `CC(=O)[O][Sn]([c]1ccccc1)([c]1ccccc1)[c]1ccccc1`, the Potency is 1950 nM (active).
Consider `c1csc(-c2ccc(-c3cccs3)s2)c1`, for which the “viability change, negative = cytotoxic” value was -13.1%.
Still for that read-out and setting: in the case of `O=C(Cl)c1ccccc1F` it was -0.313%.
The same measure, in the same setting: in the case of `C#CCO` it was -2.41%; in that of `CCC(C)Nc1c([N+](=O)[O-])cc(C(C)(C)C)cc1[N+](=O)[O-]` (stereo not given), -25.6%.
The same measure, in the same setting: in the case of `CCCCC(CC)COC(=O)c1ccccc1C(=O)OCC(CC)CCCC` (stereo not given) it was -13.3%.
